Values without a mark were called inactive. Entries that show only a call come without a potency. Calls of active or inactive are those of the source. Calls follow the shape of the dose curve; as a rule, active = well fitted curve in the direction sought with a large enough effect in the repeat runs; inconclusive = weak or mixed curves; inactive = flat fitted curve, though single readings scatter.
Test: qHTS assay to test for compound auto fluorescence at 460 nm (blue) in HEK293 cell free culture (AID 720681)
Conditions: cell-free medium, autofluorescence 405/460 nm (blue); series mostly up to 91.3 µM
Excerpt: U.S. Tox21 Program National Center for Advancing Translational Sciences [NCATS] NIH Chemical Genomics Center [NCGC] U.S. Environmental Protection Agency [EPA] National Institutes of Environmental Health Sciences [NIEHS] National Toxicology Program [NTP] U.S. Food and Drug Administration [FDA] Tox21 Assay Overview: Compound auto fluorescence often interferes with screening of the compound library against various biological targets and signaling pathways. Some of these compounds may have fluorophoric properties. Such properties may interfere with the assay outputs resulting in false positives and/or negatives. To decrease such complications and ensure the compound activities are relevant in terms of biological response, the Tox21 10K compound library was screened for auto fluorescence. From the fluorophores used as reporter signals in our screening assays, the auto fluorescence equivalencies of compounds against three fluorophores have been evaluated: Triamterene, Fluorescein and Rose Bengal sodium for blue, green and red fluorescence, respectively. The fluorescence intensities were measured using Excitation/Emission wavelengths at 405/460nm, 485/535nm and 540/590nm for blue, green and red labels, respectively. This assay includes the blue fluorescence data.
Tox21 Assay Protocol Summary: 5 uL of culture medium (DMEM containing 10% FBS) per well was dispensed into black wall/clear bottom 1536-well plates using a Multidrop Combi Dispenser (ThermoFisher Scientific, Waltham, MA). After 23 nL compound or DMSO vehicle was transferred into assay plate by a pintool work station (Kalypsys, San Diego, CA), fluorescence intensities in the assay plates were measured by an Envision (PerkinElmer, Shelton, CT) plate reader using three labels for measuring blue, green and red fluorescence at […] 460, 535 and 590nm respectively.

Row | Compound | Potency | fluorescence, % of fluorescent control
1 | C1COCCO1 | inactive | –
2 | C1=C\CC/C=C\CC/C=C\CC/1 | inactive | –
3 | CCN1CCCC(OC(=O)C(c2ccccc2)c2ccccc2)C1 (stereo not given) | – | 0.0253% [at 18.6 µM]
4 | CC(C)(O)Cc1ccccc1 | inactive | –
5 | FC(F)(F)C(F)(F)C(F)(F)C(F)(F)C(F)(F)C(F)(F)C(F)(F)C(F)(F)C(F)(F)C(F)(F)F | – | -0.0458% [at 9.17 µM]
6 | Oc1ccc2c(c1)OC[C@@H](N1CCC(O)(c3ccc(F)cc3)CC1)[C@H]2O | inactive | –
7 | CCc1cc(S(=O)(=O)O)c2cc(C(C)C)cccc1-2 | inactive | –
8 | O=C(O)/C=C/c1ccc(/C=C/C(=O)O)cc1 | inactive | –
9 | C=C(C)C(=O)OCCC(C)OC(=O)C(=C)C (stereo not given) | inactive | –
10 | C[C@H](O)C(=O)Nc1c(I)c(C(=O)NC(CO)CO)c(I)c(C(=O)NC(CO)CO)c1I | – | -0.108% [at 18.6 µM]
11 | C#CC(C)(O)CC(C)C (stereo not given) | inactive | –
12 | CC/C=C\CCCCO | inactive | –
13 | OCCCCCCO | inactive | –
14 | CC(C)CCCCCCN | inactive | –
15 | COCCOC(=O)CC#N | inactive | –
16 | C=CCSCC1Nc2cc(Cl)c(S(N)(=O)=O)cc2S(=O)(=O)N1 (stereo not given) | inactive | –
17 | CC(C)(C)CC(C)(C)N | inactive | –
18 | CC(C)[N+](C)(C)CC(O)COc1cccc2ccccc12 (stereo not given) | inactive | –
19 | C=C[Si](OC)(OC)OC | inactive | –
20 | CC(C)c1ccc2oc3nc(N)c(C(=O)O)cc3c(=O)c2c1 | inactive | –

Row | Compound | Potency | fluorescence, % of fluorescent control
21 | CCCCCCCCCCC1CO1 (stereo not given) | inactive | –
22 | CCCCCCC(=O)OCC | inactive | –
23 | Nc1cc(C(Cl)=C(Cl)Cl)c(S(N)(=O)=O)cc1S(N)(=O)=O | inactive | –
24 | O=C(O)c1ccccc1-c1ccc(C(F)(F)F)cc1 | inactive | –
25 | CCCCCCC(CCCCCCCCCCC(=O)OCC(COC(C)=O)OC(C)=O)OC(C)=O (stereo not given) | inactive | –
26 | NS(=O)(=O)c1cc(C2(O)NC(=O)c3ccccc32)ccc1Cl (stereo not given) | – | -0.0547% [at 18.6 µM]
27 | CC(C)(C)C(=O)/C=C/c1ccc(Cl)cc1 | inactive | –
28 | CCC(=O)Nc1cccc(N)c1 | inactive | –
29 | NS(=O)(=O)c1cc2c(cc1C(F)(F)F)NC(Cc1ccccc1)NS2(=O)=O (stereo not given) | – | 0.419% [at 18.6 µM]
30 | CCC(C)OC(=O)N1CCCCC1CCO (stereo not given) | inactive | –
31 | CO[Si](CCCNCCC[Si](OC)(OC)OC)(OC)OC | inactive | –
32 | CCCCNc1ccccc1 | inactive | –
33 | CN(C)CCn1nnnc1SCC1=C(C(=O)O)N2C(=O)[C@@H](NC(=O)Cc3csc(N)n3)[C@H]2SC1 | – | 0.443% [at 18.6 µM]
34 | CC(C)c1cccc(C(C)C)c1N | inactive | –
35 | CC1=CC(C)C(C=O)C(C)C1 (stereo not given) | inactive | –
36 | O=Cc1ccccc1[N+](=O)[O-] | inactive | –
37 | CCCCCCCCCCCl | inactive | –
38 | COc1nc(C)nc(N)n1 | inactive | –
39 | CC(=O)c1ccc(C)cc1 | inactive | –
40 | CN(C)CCOC(c1ccc(Cl)cc1)c1ccccn1 (stereo not given) | inactive | –

Reference: PubChem BioAssay (Tox21)
